From PubChem BioAssay AID624296 (National Center for Advancing Translational Sciences (NCATS), 2012)
Out of some 350,000 compounds screened, about 9,900 (2.8%) were called active. Inconclusive results (about 15%) are left out. The call rests on the fitted dose curve; in most records, active means well fitted activation curve with a large enough effect; inconclusive means small, poorly fitted or top-dose-only effect; inactive means no such curve, though single readings can be large or run the other way. The sample as a whole holds a higher share of actives than the screen did.

Assay: A quantitative high throughput screen for small molecules that induce DNA re-replication in MCF 10a normal breast cells. Further: nearly all actives have a fitted effect of over 50% in size. On activity, positive = re-replication: % of control where 0% means no effect.
Details: MCF 10A DNA re-replication, Hoechst nuclear intensity, 48 h; series mostly up to 46.1 µM; activity, positive = re-replication: at the top concentration
Potency means the concentration at half of the fitted maximal effect.

SMILES | Potency | activity, positive = re-replication
O=S(=O)(c1ccc(SCc2ccc(Br)cc2)nc1)N1CCOCC1 |  | 1.47% (inactive)
Cc1ccc(CCC(=O)Nc2ncc(Cc3cc(Cl)ccc3Cl)s2)o1 | 1.16 µM (active) | 
CCOC(=O)c1c(CN(C)C)n(-c2ccccc2)c2cc(Br)c(O)cc12 |  | 8.71% (inactive)
O=C(CN1C(=O)NC(Cc2c[nH]c3ccccc23)C1=O)Nc1ccccc1C(F)(F)F (stereo not given) |  | 3.41% (inactive)
CCCC(NCC(=O)Nc1ccccc1C(=O)NC1CC1)c1ccccc1 (stereo not given) |  | 8.84% (inactive)
O=C(OCC(=O)N1CCCCCC1)c1ccc(Br)c(S(=O)(=O)N2CCOCC2)c1 |  | 1.89% (inactive)
CCOCCCNC(=O)c1cc2c(=O)n3ccccc3nc2s1 |  | 0.195% (inactive)
C=CCn1c(SCc2c(C)noc2C)nc2sc3c(c2c1=O)CCC(C)C3 (stereo not given) | 3.66 µM (active) | 
CCCN1C2CCCC1CC(NC(=O)NC13CC4CC(CC(C4)C1)C3)C2 (stereo not given) |  | 1.95% (inactive)
CCC(C)C(N=C1NS(=O)(=O)c2ccccc21)C(=O)N1CCC(C)CC1 (stereo not given) |  | 11.9% (inactive)
Cc1ccccc1Nc1nnc(C)c(=O)[nH]1 |  | -1.32% (inactive)
COc1ccc(OCCNC(=O)c2cc(C3CC3)nc3c2cnn3C(C)C)cc1 |  | -3.44% (inactive)
CCCc1cc(=O)oc2cc(OCC(=O)Nc3ccc(CN4CCOCC4)cc3)c(Cl)cc12 |  | 0.913% (inactive)
Cc1ccccc1N1CCN(S(=O)(=O)c2ccc3ccccc3c2)CC1 |  | 17.8% (inactive)
FC(F)(F)c1cc(-c2cccs2)nc(NCc2ccco2)n1 |  | 13.3% (inactive)
COc1cc2[nH]c(O)c(C=O)c2cc1OC |  | 5.23% (inactive)
Cc1cccc(NC(=O)c2ccc3c(=O)n(CC4CCCO4)c(=S)[nH]c3c2)c1 (stereo not given) |  | 2.75% (inactive)
Cc1cccc(C)c1NC(=O)C(Cl)C(=O)c1ccccc1 (stereo not given) | 18.4 µM (active) | 
C#CCOCCOCCOCCNc1nc(N2CCOCC2)nc(N2CCN(C(=O)[C@H](Cc3ccc(O)cc3)n3cc(CCO)nn3)CC2)n1 |  | 9.82% (inactive)
CC(C)(C)c1nnc2sc(SCC(O)=C(C#N)c3nc4ccccc4[nH]3)nn2c1=O |  | -7.27% (inactive)
COc1ccc2[nH]c3c(c2c1)CCN1C(=O)C(CC(=O)NCCc2ccccn2)C[C@H](C(=O)N2CCOCC2)[C@@]31C (stereo not given in full) |  | 1.89% (inactive)
O=C1c2cccc3cc(Br)cc(c23)C(=O)N1Nc1ccccc1 |  | 1.71% (inactive)
O=S(=O)(NCc1ccccn1)c1ccc(F)cc1 |  | -2.88% (inactive)
NC(=O)C1=C[C@@H](c2ccc3c(c2)OCO3)C[C@@H](OCCCCO)O1 |  | 4.84% (inactive)
O=C(O)CCn1cc(/C=C/C(=O)c2ccc(Cl)cc2)c(-c2cccc(Br)c2)n1 | 4.11 µM (active) | 

SMILES | Potency | activity, positive = re-replication
CCCOc1ccc(Cn2ccnc2)cc1[N+](=O)[O-] |  | 4.34% (inactive)
CSCCC(NC(=O)COc1ccccc1)C(=O)OCc1ccc(Cl)cc1 (stereo not given) |  | -3.5% (inactive)
O=C(O)c1ccc(N/N=C/c2cn(-c3ccccc3)nc2-c2cccs2)cc1 | 23.1 µM (active) | 
Cc1csc(NC(=S)Nc2cccc(Cl)c2)n1 | 20.6 µM (active) | 
O=C(Nc1cccc(S(=O)(=O)NC2=NCCC2)c1)c1ccc(F)cc1F |  | -17.2% (inactive)
Cc1noc(C)c1COc1ccc(C(=O)NCCOc2ccccc2)cc1 |  | -5.83% (inactive)
CCN(CC)CCCC(C)n1c2nc(=O)[nH]c(=O)c-2nc2cc(Cl)ccc21 (stereo not given) |  | 27.2% (inactive)
O=S(=O)(NCCOc1cccc2cccnc12)c1ccc(F)cc1 | 10.3 µM (active) | 
CCOC(=O)N(Cc1ccccc1)C1CC1 |  | -3.86% (inactive)
COc1ccccc1CNC(=O)c1cc(=O)c2ccccc2o1 |  | -23.8% (inactive)
COc1cc(/C=N/NC(=S)Nc2cccnc2)cc(OC)c1O |  | 7.2% (inactive)
Cc1cccc(-n2ncc(C#N)c2-n2cccc2)c1 |  | -12.2% (inactive)
O=C(Nc1cc(-c2ccccc2)nn1-c1ccccc1F)c1ccc([N+](=O)[O-])cc1 |  | 8.57% (inactive)
O=C1Nc2c(Br)cc(Br)cc2C1(O)N1CCOCC1 (stereo not given) | 8.2 µM (active) | 
CC(=O)Nc1cccc(-c2cnc3ccccc3n2)c1 |  | -6.84% (inactive)
Cc1cc(C)c(S(=O)(=O)c2ccccc2)c(OC(=O)c2c(F)cccc2Cl)n1 | 16.4 µM (active) | 
CCCN(CC(=O)Nc1ccccc1C)C(=O)c1ccc2[nH]c3c(c2c1)CC(C)CC3 (stereo not given) | 1.3 µM (active) | 
Cc1cccc(-c2nc3ccccc3c(=O)n2NC(=O)Cc2ccc(Cl)cc2)c1 |  | 11.1% (inactive)
CC(C)Sc1nc(N)nc2c1ncn2C1OC(CO)C(O)C1O (stereo not given) |  | -5.04% (inactive)
CCOC(=O)CSc1ncc(-c2cccc(Cl)c2)cn1 |  | -0.286% (inactive)
Cc1nnc(N/N=C/c2ccccn2)[nH]c1=O | 2.59 µM (active) | 
CC(/C=N/NC(=O)c1ccncc1)=C\c1ccco1 |  | -2.95% (inactive)
CCCCn1c(N)c(N(CCC(C)C)C(=O)COC(=O)c2ccc(CC)cc2)c(=O)[nH]c1=O |  | 14% (inactive)
O=C(O)c1ccc([N+](=O)[O-])cc1Sc1ccsc1 |  | 5.85% (inactive)
O=C(Nc1ccc(NC(=O)c2cccs2)cc1)c1ccc2ccccc2c1 |  | -27.2% (inactive)
